NadD block: inhibitors of Staphylococcus aureus NadD; purified NadD enzyme, colorimetric absorbance read-out; inhibition, % at 20 µM; actives 0.78% (n = 360,000); in the data active = inhibition above about 26%
aDG glyco act: alpha-DG glycosylation activation. activation, % at 10 µM. AID 624168. Pro5-aDG cells, alpha-DG glycosylation AlphaScreen (IIH6); 0% Pro5, 100% B10-LARGE cell signal. actives 0.22% (n = 360,000);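 active = activation of at least 8% versus controls, or a plate z-score of at least 8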;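 note: Pro5 are CHO cells carrying HIG-tagged alpha-DG that lacks glycosylation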
MPTP block: blocks calcium-induced mitochondrial swelling; inhibition, % at 10 µM; AID 602449; actives 1.4% (n = 360,000); isolated mouse mitochondria, Ca2+ swelling absorbance, 30 min;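 active = inhibition of 50% or more, scaled per plate between neutral and stimulator controls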
TAG inh: inhibitors of triacylglycerol accumulation; H9c2 cells, Nile Red lipid (TAG) fluorescence; cells loaded with 200 µM oleic acid; inhibition, % at 12.5 µM; actives 0.66% (n = 230,000);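 active = pattern-corrected inhibition of lipid staining of at least 50% with the nuclear-stain viability signal not falling by more than 50%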
Rh123 counter: mitochondrial membrane potential, counter-screen; shares compounds with MPTP block; isolated mitochondria, Rhodamine 123 fluorescence; inhibition, % at 10 µM; actives 78% (n = 5,000); AID 624504; in the data active = inhibition above about 22%
MPTP swell DR: dose response confirmation of mitochondrial permeability transition pore inhibitors; shares compounds with MPTP block; actives 58% (n = 780); AID 651561; IC50, µM; isolated mitochondria swelling, absorbance; in the data active = IC50 below about 20 µM
MPTP counter DR: counter-screen for mitochondrial permeability transition pore inhibitors, dose response. shares compounds with MPTP block. actives 49% (n = 780). isolated mitochondria counterscreen, fluorescence read-out. IC50, µM; in the data active = IC50 below about 80 µM
Of the large screens only hits and unclear results are named; the others gave an inactive call (follow-up assays come after a bar, where shown). This is a sample that favours compounds with a hit; in the whole collection about 2.7% have one here.

COc1ccccc1OCCNC(=O)c1ccc(Br)cc1	none (no result: TAG inh)
COC(=O)c1cc(NC(=O)c2cc(-c3ccc(Cl)cc3)oc2C(F)(F)F)ccc1N1CCOCC1	MPTP block 76 | Rh123 counter 80
C=CCNC(=S)Nc1ccc(C)c(S(=O)(=O)N2CCCCC2)c1	none
CC(=O)Nc1ccc(S(=O)(=O)Oc2ccc(N3C(=O)C4CCCCC4C3=O)cc2)cc1 (configuration not stated)	MPTP block 82.8 (no result: TAG inh) | Rh123 counter 52.3
O=C(c1cnn(-c2ccccc2)c1)c1cc(Br)ccc1O	none
CCCOc1ccc(CSCCNC(=S)Nc2ccccc2)cc1	MPTP block 95.3 (no result: TAG inh) | Rh123 counter 93.5
O=C(COC(=O)/C=C/c1ccccc1)NNC(=O)c1ccc([N+](=O)[O-])cc1	none
COc1ccc(OCc2cc(C(=O)N3CCC(c4ccccc4)CC3)no2)c(Cl)c1	none
CCN(CC)c1ccc(C=C2C(=O)OC3(CCCCC3)OC2=O)cc1	none
Fc1ccc(Nc2nnc(C(F)(F)F)s2)cc1Cl	MPTP block 75.3 | Rh123 counter 86.0
CN(CC(=O)Nc1ccccc1C(F)(F)F)C(=O)CSCc1ccccc1	none
COc1ccc(-c2oc3ccc(N4CCOCC4)cc3c2C#CCO)cc1	none
CC(C)C(NC(=O)c1ccco1)C(=O)NCc1ccc(C(=O)O)cc1 (configuration not stated)	none (no result: TAG inh)
Oc1ccccc1/C=N/NC(=S)NC1CC2C=CC1C2 (configuration not stated)	MPTP block 56.6 | Rh123 counter 70.4
C[C@H](CO)N1C[C@H](C)[C@H](CN(C)C(=O)c2ccccc2F)Oc2ncc(Br)cc2C1=O	none
C/C(=N/Nc1nc(C)cc(-c2ccccc2)n1)c1ccco1	none
COc1cc(/C=N/NC(=O)c2nnn(-c3nonc3N)c2C(C)C)ccc1OCc1ccc(F)cc1	MPTP block 62 (no result: TAG inh) | Rh123 counter 56
Cc1c(Cc2ccccc2)c(=O)n2c([nH]c3ccccc32)c1C#N	MPTP block 84.2 | Rh123 counter 73.9
COc1cc(C(=O)NCC(c2cccs2)N2CCOCC2)ccc1OCc1ccccc1 (configuration not stated)	none
CCCNC(=O)CN1CCC(c2nc3ccccc3[nH]2)CC1	none (no result: TAG inh)
CC(C)(C)c1ccc(/C=C/C(=O)Nc2ccncc2)cc1	MPTP block 98 (no result: TAG inh) | Rh123 counter 92
CCc1ccc(S(=O)(=O)NCCc2csc(-c3ccccc3)n2)s1	MPTP block 69.1 (no result: TAG inh) | Rh123 counter 80.8
FC(F)(F)c1nnc(Nc2ccc(Cl)cc2)s1	MPTP block 79.2 | Rh123 counter 75.1
COc1ccc(Cl)c2sc(N(CCN(C)C)C(=O)c3ccc4c(c3)OCCO4)nc12	MPTP block 74 | Rh123 counter inactive | MPTP swell DR inactive | MPTP counter DR 50
COc1ccc(NC(=O)C(c2ccccc2)n2c(=O)c(-c3ccco3)nc3ccccc32)cc1 (configuration not stated)	none (no result: NadD block, TAG inh)
Oc1cccc(NC(=S)Nc2ccc(SC(F)F)cc2)c1	MPTP block 91.0 (no result: TAG inh) | Rh123 counter 84.3
O=Cc1ccc(-c2ccccc2C(=O)O)o1	none (no result: TAG inh)
COCCCNc1cc(C)nc2ccccc12	none
COc1ccc(CCNc2ncnc3c2c(C)c(C)n3CCO)cc1OC	none (no result: TAG inh)
COc1cccc(OCc2cc(C(=O)N3CCC(c4ccncc4)CC3)no2)c1	MPTP block 80.3 (no result: TAG inh) | Rh123 counter 74.9
CCN1C(=O)S/C(=C/c2ccc(Sc3nc4ccccc4[nH]3)o2)C1=O	MPTP block 80 (no result: TAG inh) | Rh123 counter 76
CC(C)(C)C1CCN2CCCC(c3ccccc3)(C1)C2=O (configuration not stated)	none (no result: TAG inh)
Cc1c(OCC(=O)OC(C)(C)C)ccc2c3c(c(=O)oc12)CCC3	MPTP block 62 | Rh123 counter 56
Cc1ccc(N2CCN(C(=S)Nc3ccccc3C)CC2)cc1	none (no result: TAG inh)
COc1ccc(S(=O)(=O)N2CCC(C(=O)NCc3ccncc3)CC2)cc1C	none (no result: TAG inh)
COc1ccc2nc3cc(Cl)ccc3c(C#N)c2c1	none
CC(C)c1cc(Cn2c3ccccc3c(=O)n2C(C)Cn2cc(-c3ccc(C(C)(C)C)cc3)nn2)on1 (configuration not stated)	none (no result: NadD block, TAG inh)
CN(C)CCNC(=O)C1(C)Cc2c(-c3cccc(C(F)(F)F)c3)ccnc2O1 (configuration not stated)	none
O=C(NCc1nc2ccccc2[nH]1)C1=C[C@@H](c2ccc(Br)cc2)C[C@@H](OCc2ccc(CO)cc2)O1	none
Cc1cc(N2CCN(C)CC2)ccc1NC(=O)c1ccc(-c2ccc(Cl)cc2)o1	MPTP block 54 | Rh123 counter inactive
O=C(Cn1nnc(-c2cc(C(F)(F)F)cc(C(F)(F)F)c2)n1)NNC(=S)Nc1ccc(Cl)cc1	MPTP block 83.6 | Rh123 counter 61.4
COc1ccc([C@@H]2C[C@H]3[C@@H](CN2S(=O)(=O)c2ccccc2)C(=O)C[C@@H](c2cccc(Cl)c2)N3S(=O)(=O)c2ccc(C)cc2)cc1	none (no result: TAG inh)
COc1ccc(NS(=O)(=O)c2cccc(NC(=O)CCS(=O)(=O)c3ccccc3)c2)cc1	MPTP block 55 (no result: TAG inh) | Rh123 counter inactive | MPTP swell DR inactive | MPTP counter DR 57
Cc1ccc(S(=O)(=O)N2C[C@@H]3[C@H]4CC[C@H](C4)[C@@H]3[C@@H](C)[C@H]2C#N)cc1	none
O=C(COC(=O)CCc1c[nH]c2ccccc12)Nc1ccccc1C(F)(F)F	none
Cc1cc(/C=N/n2cnnc2)c(C)n1-c1ccc(OCc2ccc(Cl)cc2)cc1	MPTP block 113.9 | Rh123 counter 100.4
COc1ccc(N2CCC(CNC(=O)Nc3cccc(OC)c3)C2)cc1 (configuration not stated)	none (no result: TAG inh)
Cc1ccc(S(=O)(=O)Nc2cc(Cl)c(O)cc2C)cc1	MPTP block 64.8 (no result: TAG inh) | Rh123 counter inactive | MPTP swell DR 15.1 | MPTP counter DR 23.3
c1ccc(-[n+]2nc(Nc3cccc4ccccc34)sc2-c2c3ccccc3cc3ccccc23)cc1	NadD block 41.9, MPTP block 97.5, TAG inh 106.3 | Rh123 counter 92.8
O=c1cc(-c2ccccc2)nc2c(Cl)cc(Cl)cn12	none
C[C@H](CO)N1C[C@H](C)[C@H](CN(C)C(=O)NC2CCCCC2)Oc2cc(-c3cccnc3)ccc2S1(=O)=O	none
CCCc1nc(SC2CCCC2)c2c(=O)n(C)c(=O)n(C)c2n1	MPTP block 72 | Rh123 counter inactive | MPTP swell DR inactive | MPTP counter DR 70
O=C(c1ccc(-c2ccccc2)cc1)N1CCN(c2nc3ccccc3o2)CC1	none
